More than one record can exist for a structure, and the calls need not agree. The source made the active and inactive calls. How the source made its calls: active means hit-call score of the fitted dose curve at least 0.9, where 1 is the maximum; inactive means score below 0.9.
molecular target: CCAAT/enhancer-binding protein beta (Homo sapiens) (UniProt P17676); experiment: ATG_C_EBP_CIS: Attagene CIS-FACTORIAL HepG2 Assay for human CCAAT/Enhancer Binding Protein (C/EBP) beta (AID 2282927); conditions: HepG2 Attagene cis-factorial transcription factor reporter; actives raise or lower the signal
Method in brief: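 Chemical-treated HepG2 cells (24 h) bearing cis-regulated reporter constructs were processed for total RNA, then reverse transcription, PCR amplification, fluorescent primer extension and fragment analysis; gain- and loss-of-signal were fitted against DMSO.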

CCAAT/enhancer-binding protein beta (Homo sapiens), sequence (P17676 whole entry, looked up, the tested form may be a part): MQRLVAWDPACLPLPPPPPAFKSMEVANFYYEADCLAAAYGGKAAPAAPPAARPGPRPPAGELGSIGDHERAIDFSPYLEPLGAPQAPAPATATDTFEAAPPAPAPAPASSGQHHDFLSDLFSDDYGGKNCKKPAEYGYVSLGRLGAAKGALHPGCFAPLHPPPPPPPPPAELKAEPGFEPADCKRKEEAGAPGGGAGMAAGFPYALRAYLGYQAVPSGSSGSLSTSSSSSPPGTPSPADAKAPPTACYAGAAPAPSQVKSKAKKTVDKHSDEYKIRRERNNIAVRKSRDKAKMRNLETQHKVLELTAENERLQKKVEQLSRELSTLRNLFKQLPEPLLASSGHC

AC50, active:
CCCCc1oc2ccccc2c1C(=O)c1cc(I)c(OCCN(CC)CC)c(I)c1 95 µM
C=CC(=O)OCCN(CC)CC 44.2 µM
CCCCCCCCCCCC[N+](C)(C)Cc1ccccc1 18 µM
NC(=NCCCCCCN=C(N)/N=C(\N)Nc1ccc(Cl)cc1)/N=C(\N)Nc1ccc(Cl)cc1 24.6 µM
C=C(c1ccc(C(=O)O)cc1)c1cc2c(cc1C)C(C)(C)CCC2(C)C 0.0309 µM

outcome, inactive:
CN(C)CCOC(c1ccccc1)c1ccccc1
O=C1NS(=O)(=O)c2ccccc21
CCCCC=O
O=C1Cc2ccccc2N1c1c(Cl)cccc1Cl
CCCCCCCCCCCC[N+](C)(C)Cc1ccccc1
CC(=O)Nc1ccc(O)cc1
Cc1[nH]nc2c1N=C(c1ccccc1Cl)c1cc([N+](=O)[O-])ccc1N2
OCC(CO)(CBr)CBr
O=C(CCCN1CCC(O)(c2ccc(Cl)cc2)CC1)c1ccc(F)cc1
N=C(N)c1ccc(OCCCCCOc2ccc(C(=N)N)cc2)cc1
NC(C(F)(F)F)C(F)(F)F
CC(C)(C)c1ccc(O)c(O)c1
Cc1cccc2c1ccc1ccccc12
NC(=NCCCCCCN=C(N)/N=C(\N)Nc1ccc(Cl)cc1)/N=C(\N)Nc1ccc(Cl)cc1
CCCCCCCCCCCCCCC
O=S(=O)(O)C(F)(F)C(F)(F)C(F)(F)C(F)(F)C(F)(F)C(F)(F)C(F)(F)C(F)(F)C(F)(F)C(F)(F)F
COC(=O)C(F)(F)C(F)(F)C(F)(F)C(F)(F)C(F)(F)F
CCCCCC(C)OC(=O)COc1ccc(Cl)c2cccnc12 (centres undefined)
CN(Cc1cnc2nc(N)nc(N)c2n1)c1ccc(C(=O)N[C@@H](CCC(=O)O)C(=O)O)cc1
CS(=O)(=O)c1ccc([C@@H](CC2CCCC2)C(=O)Nc2cnccn2)cc1Cl
C=CC(F)(F)C(F)(F)C(F)(F)C(F)(F)F
CCCCC(CC)C(=O)O (centres undefined)
CCOC=O
CCCCCCCCCCCCCC[n+]1ccccc1
CC(C)(C)C1CCCCC1O (centres undefined)
O=C(NO)c1ccccc1
O=C(c1ccccc1)c1ccccc1
C[N+](C)(CCCNS(=O)(=O)CCC(F)(F)C(F)(F)C(F)(F)C(F)(F)C(F)(F)C(F)(F)F)CC(=O)[O-]
CN(C)c1ccc(C(=C2C=CC(=[N+](C)C)C=C2)c2ccccc2)cc1
NNc1nc(-c2ccc([N+](=O)[O-])cc2)cs1
C=C(c1ccc(C(=O)O)cc1)c1cc2c(cc1C)C(C)(C)CCC2(C)C
C=CC(=C)CC/C=C(\C)CCC=C(C)C
CC[N+](CC)(CC)Cc1ccccc1
O=C1OC(=O)C(F)(F)C1(F)F

— PubChem BioAssay (EPA / NIEHS)
